# Experimental data reported in PubChem BioAssay (EPA / NIEHS).
# “And” between values parts separate entries of the source, which are not always exact repeats. Equal entries are not always repeated. Inconclusive results are not listed. The source made the active and inactive calls. The calls were made as follows: active = hit-call score of the fitted dose curve at least 0.9, where 1 is the maximum; inconclusive = response in the unintended direction; inactive = score below 0.9.
# Assays:
# [1] = target: human Raf-1 Proto-Oncogene, serine/threonine Kinase (RAF1), RAF1 (gene 5894) (UniProt P04049); experiment: NVS_ENZ_hRAF1: NovaScreen (NVS) Enzymatic Assay for human Raf-1 Proto-Oncogene, serine/threonine Kinase (RAF1) (AID 2283216)
# Procedure, shortened: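 Cell-free recombinant kinase with specific fluorescent substrate, product separated by electrophoretic mobility shift; read 1 h after dosing. Primary screen at 25 uM in duplicate; hits then run in concentration-response up to 50 uM, fitted as loss of signal versus DMSO.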
# [2] = target: rabbit Imidazoline 2 Central (I2C), CKB (gene 100009085) (UniProt P00567); experiment: NVS_ENZ_rabI2C: NovaScreen (NVS) Enzymatic Assay for rabbit Imidazoline 2 Central (I2C) (AID 2283228)
# Procedure, shortened: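 Rabbit brain membranes, cell-free; readout by filter-based scintillation counting 1.5 hours after dosing, loss of signal vs DMSO. Initial duplicate test at 25 uM, then concentration-response with 50 uM top concentration.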
# [3] = target: rat Monoamine Oxidase, MAO-B, Central (MAOBC), Maob (gene 25750) (UniProt P19643); experiment: NVS_ENZ_rMAOBC: NovaScreen (NVS) Enzymatic Assay for rat Monoamine Oxidase, MAO-B, Central (MAOBC) (AID 2283238)
# Procedure, shortened: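 Compounds were first tested in duplicate at 25 uM against MAO-B from rat brain tissue; those passing the inhibition threshold were retested in concentration series up to 50 uM. Radiodetection by scintillation counting at 1.17 h, analysed against DMSO baseline.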
# [4] = target: human Sirtuin 2 (SIRT2), SIRT2 (gene 22933) (UniProt Q8IXJ6); experiment: NVS_ENZ_hSIRT2: NovaScreen (NVS) Enzymatic Assay for human Sirtuin 2 (SIRT2) (AID 2283217)
# Procedure, shortened: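 Cell-free recombinant human SIRT2, fluorescent substrate with product separated by electrophoretic mobility shift, 1 hr. Screened in duplicate at 25 uM; hits rerun singly in concentration-response up to 50 uM, relative to DMSO.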
# [5] = target: human Sirtuin 1 (SIRT1), SIRT1 (gene 23411) (UniProt Q96EB6); experiment: NVS_ENZ_hSIRT1: NovaScreen (NVS) Enzymatic Assay for human Sirtuin 1 (SIRT1) (AID 2283219)
# Procedure, shortened: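 Cell-free recombinant SIRT1 with a fluorescent substrate; substrate and product separated by electrophoretic mobility shift and read by fluorescence intensity, 1 h after dosing. Primary screen at 25 uM in duplicate; hits re-run in concentration-response up to 50 uM, relative to DMSO.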
# [6] = target: human Sirtuin 3 (SIRT3), SIRT3 (gene 23410) (UniProt Q9NTG7); experiment: NVS_ENZ_hSIRT3: NovaScreen (NVS) Enzymatic Assay for human Sirtuin 3 (SIRT3) (AID 2283222)
# Procedure, shortened: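 Cell-free enzyme assay with recombinant protein and fluorescent substrate, product separated by electrophoretic mobility shift; read 1 hour after dosing. Screened in duplicate at 25 uM, then singleton concentration-response up to 50 uM; loss of signal versus DMSO.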
# [7] = target: rat Adenylate Cyclase, Forskolin Stimulated, Adcy5 (gene 64532) (UniProt Q04400); experiment: NVS_ENZ_rACFSKBinding: NovaScreen (NVS) Enzymatic Assay for rat Adenylate Cyclase, Forskolin Stimulated (AID 2283232)
# Procedure, shortened: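 Rat forebrain membrane preparation, cell-free, read 1 h after dosing by filter-based scintillation counting. Primary screen in duplicate at 25 uM; actives (e.g. ≥30% inhibition) rerun in concentration-response up to 50 uM; fit versus DMSO.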
# [8] = test system: rat Monoamine Oxidase, MAO-A, Peripheral (MAOAP), gene 29253; experiment: NVS_ENZ_rMAOAP: NovaScreen (NVS) Enzymatic Assay for rat Monoamine Oxidase, MAO-A, Peripheral (MAOAP) (AID 2283237)
# Procedure, shortened: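 Rat liver mitochondrial membranes served as the MAO-A source, with enzyme activity measured by radiometric scintillation counting 1.17 hours after dosing. Loss of signal was fitted against DMSO; primary screen used 25 uM in duplicate, follow-up used concentration series.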
# [9] = target: rat Constitutive Nitric Oxide Synthase (CNOS), Nos1 (gene 24598) (UniProt P29476); experiment: NVS_ENZ_rCNOS: NovaScreen (NVS) Enzymatic Assay for rat Constitutive Nitric Oxide Synthase (CNOS) (AID 2283236)
# Procedure, shortened: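 Enzyme activity in rat brain membrane preparation, read 1 h after dosing by filter-based radiometric scintillation counting. Primary screen in duplicate at 25 uM; actives (e.g., ≥30% inhibition) then run in concentration-response up to 50 uM.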
# [10] = target: human Tyrosine Protein Kinase Receptor Tie-2 (Tie2), TEK (gene 7010) (UniProt Q02763); experiment: NVS_ENZ_hTie2: NovaScreen (NVS) Enzymatic Assay for human Tyrosine Protein Kinase Receptor Tie-2 (Tie2) (AID 2283225)
# Procedure, shortened: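 Recombinant human Tie2 kinase activity was read cell-free by fluorescence with electrophoretic mobility shift, 1 hour after dosing. The screen used 25 uM in duplicate, then concentration-response up to 50 uM. Signal loss was scored against DMSO.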
# [11] = target: rat Acetylcholinesterase (AChE), Ache (gene 83817) (UniProt P37136); experiment: NVS_ENZ_rAChE: NovaScreen (NVS) Enzymatic Assay for rat Acetylcholinesterase (AChE) (AID 2283233)
# Procedure, shortened: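 Rat brain membrane acetylcholinesterase activity measured colorimetrically 0.33 h after compound addition, loss of signal relative to DMSO. Primary screen in duplicate at 25 uM; actives re-run as concentration-response with 50 uM top concentration.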
# [12] = target: human Vascular Endothelial Growth Factor Receptor 3 (VEGFR3), FLT4 (gene 2324) (UniProt P35916); experiment: NVS_ENZ_hVEGFR3: NovaScreen (NVS) Enzymatic Assay for human Vascular Endothelial Growth Factor Receptor 3 (VEGFR3) (AID 2283229)
# Procedure, shortened: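 Cell-free recombinant VEGFR3 kinase reaction with fluorescent substrate, read 1 h after dosing by electrophoretic mobility shift separation of substrate and product. Single-concentration duplicate screen at 25 uM, then concentration-response up to 50 uM; loss of activity versus DMSO.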
# [13] = target: sheep Cyclooxygenase-2 (Cox2), PTGS2 (gene 443460) (UniProt P79208); experiment: NVS_ENZ_oCOX2: NovaScreen (NVS) Enzymatic Assay for sheep Cyclooxygenase-2 (Cox2) (AID 2283231)
# Procedure, shortened: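 Enzyme extracted from ovine placenta tested cell-free; activity read colorimetrically by absorbance 0.66 hour after dosing. Primary screen in duplicate at 25 uM; hits rerun as concentration series to 50 uM, loss of signal versus DMSO baseline.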
# [14] = target: sheep Cyclooxygenase-1 (Cox1), PTGS1 (gene 443551) (UniProt P05979); experiment: NVS_ENZ_oCOX1: NovaScreen (NVS) Enzymatic Assay for sheep Cyclooxygenase-1 (Cox1) (AID 2283239);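 also: actives reduce cyclooxygenase activity so potencies are for inhibitors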
# Procedure, shortened: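 Ovine seminal vesicle extract; absorbance (colorimetric) enzyme read-out at 0.66 h post-dose. Primary: single conc 25 uM, duplicate. Follow-up: concentration series on actives. Activity = signal loss vs DMSO baseline.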
# [15] = target: human Tropomyosin Receptor Kinase A (TRKA), NTRK1 (gene 4914) (UniProt P04629); experiment: NVS_ENZ_hTrkA: NovaScreen (NVS) Enzymatic Assay for human Tropomyosin Receptor Kinase A (TRKA) (AID 2283224)
# Procedure, shortened: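 Recombinant human TrkA activity read after 1 h by fluorescence with electrophoretic mobility shift separating substrate and product. Primary screen in duplicate at 25 uM; actives were rerun in concentration-response up to 50 uM. Loss of signal versus DMSO.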
# [16] = target: human Vascular Endothelial Growth Factor Receptor 1 (VEGFR1), FLT1 (gene 2321) (UniProt P17948); experiment: NVS_ENZ_hVEGFR1: NovaScreen (NVS) Enzymatic Assay for human Vascular Endothelial Growth Factor Receptor 1 (VEGFR1) (AID 2283226)
# Procedure, shortened: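 Cell-free assay of recombinant human VEGFR1 kinase with substrate, measured 1 h after dosing; fluorescence with electrophoretic mobility-shift separation of substrate and product, referenced to DMSO; primary screen at 25 uM in duplicate, actives then run in concentration series.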
# [17] = target: human Vascular Endothelial Growth Factor Receptor 2 (VEGFR2), KDR (gene 3791) (UniProt P35968); experiment: NVS_ENZ_hVEGFR2: NovaScreen (NVS) Enzymatic Assay for human Vascular Endothelial Growth Factor Receptor 2 (VEGFR2) (AID 2283230)
# Procedure, shortened: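 Cell-free recombinant VEGFR2 kinase, fluorescent substrate with electrophoretic mobility-shift separation; read 1 h after dosing. Screened at 25 uM in duplicate, hits to concentration-response up to 50 uM; loss-of-signal versus DMSO.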
# human Raf-1 Proto-Oncogene, serine/threonine Kinase (RAF1), RAF1 (gene 5894), sequence (P04049 whole entry, looked up): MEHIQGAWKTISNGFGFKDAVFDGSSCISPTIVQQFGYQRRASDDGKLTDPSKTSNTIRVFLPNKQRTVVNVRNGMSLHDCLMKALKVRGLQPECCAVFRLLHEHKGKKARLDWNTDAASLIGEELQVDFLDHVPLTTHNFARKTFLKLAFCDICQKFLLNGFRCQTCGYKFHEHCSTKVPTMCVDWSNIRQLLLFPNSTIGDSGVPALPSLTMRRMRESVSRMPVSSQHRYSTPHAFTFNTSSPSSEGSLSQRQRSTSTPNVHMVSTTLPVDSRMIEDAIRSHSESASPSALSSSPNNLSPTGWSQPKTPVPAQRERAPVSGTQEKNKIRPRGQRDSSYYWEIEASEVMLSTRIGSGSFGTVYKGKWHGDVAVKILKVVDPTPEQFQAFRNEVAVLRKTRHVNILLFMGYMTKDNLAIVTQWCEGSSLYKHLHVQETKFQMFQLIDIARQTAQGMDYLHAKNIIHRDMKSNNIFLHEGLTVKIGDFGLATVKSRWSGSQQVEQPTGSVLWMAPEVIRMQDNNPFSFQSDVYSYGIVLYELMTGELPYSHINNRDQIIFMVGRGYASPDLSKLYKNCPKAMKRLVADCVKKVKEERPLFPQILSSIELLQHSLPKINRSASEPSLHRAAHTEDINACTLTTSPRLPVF
# sheep Cyclooxygenase-1 (Cox1), PTGS1 (gene 443551), sequence (P05979 whole entry, looked up): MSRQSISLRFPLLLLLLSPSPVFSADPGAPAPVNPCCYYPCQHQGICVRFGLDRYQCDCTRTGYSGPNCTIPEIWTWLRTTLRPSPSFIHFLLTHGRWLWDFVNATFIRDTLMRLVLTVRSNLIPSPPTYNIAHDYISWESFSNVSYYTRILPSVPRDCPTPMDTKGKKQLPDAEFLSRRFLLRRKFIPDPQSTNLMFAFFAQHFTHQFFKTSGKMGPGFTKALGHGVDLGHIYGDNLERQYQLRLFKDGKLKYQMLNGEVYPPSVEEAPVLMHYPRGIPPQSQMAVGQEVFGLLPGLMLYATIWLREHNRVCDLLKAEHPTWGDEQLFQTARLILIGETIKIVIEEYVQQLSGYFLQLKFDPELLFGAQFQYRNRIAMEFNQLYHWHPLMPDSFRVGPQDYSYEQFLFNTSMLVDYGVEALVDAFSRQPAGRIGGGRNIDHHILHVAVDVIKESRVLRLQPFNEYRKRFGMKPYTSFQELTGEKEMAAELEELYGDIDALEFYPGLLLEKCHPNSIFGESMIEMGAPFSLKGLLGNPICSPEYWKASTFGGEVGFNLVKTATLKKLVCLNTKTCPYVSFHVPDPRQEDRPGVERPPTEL
# rat Monoamine Oxidase, MAO-B, Central (MAOBC), Maob (gene 25750), sequence (P19643 whole entry, looked up): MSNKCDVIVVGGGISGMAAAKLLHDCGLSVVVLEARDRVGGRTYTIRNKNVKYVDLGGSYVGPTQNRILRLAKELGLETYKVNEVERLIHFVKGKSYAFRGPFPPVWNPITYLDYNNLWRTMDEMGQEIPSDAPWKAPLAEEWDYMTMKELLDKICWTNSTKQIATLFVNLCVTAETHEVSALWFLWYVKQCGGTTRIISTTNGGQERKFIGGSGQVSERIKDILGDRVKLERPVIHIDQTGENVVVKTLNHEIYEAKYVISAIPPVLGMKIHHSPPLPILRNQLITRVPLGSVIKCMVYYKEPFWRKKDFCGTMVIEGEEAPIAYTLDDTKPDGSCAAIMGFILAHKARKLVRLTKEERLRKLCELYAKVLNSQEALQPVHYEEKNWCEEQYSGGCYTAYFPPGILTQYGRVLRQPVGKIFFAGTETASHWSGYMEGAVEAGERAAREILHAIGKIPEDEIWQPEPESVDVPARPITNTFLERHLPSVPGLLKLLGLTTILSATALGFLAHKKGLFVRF
# rat Acetylcholinesterase (AChE), Ache (gene 83817), sequence (P37136 whole entry, looked up): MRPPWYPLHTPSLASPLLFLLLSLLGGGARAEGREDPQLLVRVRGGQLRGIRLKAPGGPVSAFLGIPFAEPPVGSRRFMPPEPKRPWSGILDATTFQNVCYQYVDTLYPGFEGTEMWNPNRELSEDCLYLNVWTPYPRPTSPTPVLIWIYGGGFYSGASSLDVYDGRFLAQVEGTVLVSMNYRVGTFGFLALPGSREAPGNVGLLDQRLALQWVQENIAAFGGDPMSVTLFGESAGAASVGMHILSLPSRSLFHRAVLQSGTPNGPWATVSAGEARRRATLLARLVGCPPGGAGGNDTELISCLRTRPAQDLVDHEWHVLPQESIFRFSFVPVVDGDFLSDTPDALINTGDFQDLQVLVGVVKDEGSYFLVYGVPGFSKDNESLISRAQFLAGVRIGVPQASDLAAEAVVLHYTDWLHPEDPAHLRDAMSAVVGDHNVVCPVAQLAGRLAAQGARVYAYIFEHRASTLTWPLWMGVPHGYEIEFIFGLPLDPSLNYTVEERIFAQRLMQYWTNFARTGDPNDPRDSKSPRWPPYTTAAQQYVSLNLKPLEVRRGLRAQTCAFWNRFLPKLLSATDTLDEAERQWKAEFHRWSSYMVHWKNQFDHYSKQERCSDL
# human Sirtuin 3 (SIRT3), SIRT3 (gene 23410), sequence (Q9NTG7 whole entry, looked up): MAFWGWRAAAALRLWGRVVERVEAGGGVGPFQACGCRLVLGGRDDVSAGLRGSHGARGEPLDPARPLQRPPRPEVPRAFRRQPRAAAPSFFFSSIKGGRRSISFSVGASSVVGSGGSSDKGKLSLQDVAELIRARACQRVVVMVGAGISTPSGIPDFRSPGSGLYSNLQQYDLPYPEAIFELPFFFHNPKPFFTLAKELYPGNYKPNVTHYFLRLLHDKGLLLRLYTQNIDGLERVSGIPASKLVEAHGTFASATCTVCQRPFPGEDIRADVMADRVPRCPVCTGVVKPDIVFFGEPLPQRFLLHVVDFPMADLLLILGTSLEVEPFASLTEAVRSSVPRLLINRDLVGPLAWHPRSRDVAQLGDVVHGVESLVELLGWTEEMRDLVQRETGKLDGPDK
# human Sirtuin 1 (SIRT1), SIRT1 (gene 23411), sequence (Q96EB6 whole entry, looked up): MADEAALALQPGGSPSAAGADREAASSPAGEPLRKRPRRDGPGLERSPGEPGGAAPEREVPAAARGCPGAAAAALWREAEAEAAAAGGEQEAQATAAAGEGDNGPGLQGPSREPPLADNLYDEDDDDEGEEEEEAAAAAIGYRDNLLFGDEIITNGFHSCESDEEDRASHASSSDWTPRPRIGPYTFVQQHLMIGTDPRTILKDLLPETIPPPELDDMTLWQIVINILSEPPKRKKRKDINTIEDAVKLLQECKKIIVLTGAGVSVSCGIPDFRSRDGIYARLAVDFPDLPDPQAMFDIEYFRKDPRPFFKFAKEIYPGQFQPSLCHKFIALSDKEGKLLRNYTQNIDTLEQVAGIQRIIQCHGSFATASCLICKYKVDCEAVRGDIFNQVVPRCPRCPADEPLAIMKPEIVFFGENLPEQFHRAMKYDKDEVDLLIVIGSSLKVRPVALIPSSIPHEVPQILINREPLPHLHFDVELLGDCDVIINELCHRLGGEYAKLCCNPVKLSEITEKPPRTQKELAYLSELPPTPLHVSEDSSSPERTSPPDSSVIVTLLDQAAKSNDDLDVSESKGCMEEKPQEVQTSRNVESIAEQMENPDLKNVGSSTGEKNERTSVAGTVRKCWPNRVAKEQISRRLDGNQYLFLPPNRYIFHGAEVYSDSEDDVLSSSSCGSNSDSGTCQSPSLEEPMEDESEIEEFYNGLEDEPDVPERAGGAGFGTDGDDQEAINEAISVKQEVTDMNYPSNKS
# sheep Cyclooxygenase-2 (Cox2), PTGS2 (gene 443460), sequence (P79208 whole entry, looked up): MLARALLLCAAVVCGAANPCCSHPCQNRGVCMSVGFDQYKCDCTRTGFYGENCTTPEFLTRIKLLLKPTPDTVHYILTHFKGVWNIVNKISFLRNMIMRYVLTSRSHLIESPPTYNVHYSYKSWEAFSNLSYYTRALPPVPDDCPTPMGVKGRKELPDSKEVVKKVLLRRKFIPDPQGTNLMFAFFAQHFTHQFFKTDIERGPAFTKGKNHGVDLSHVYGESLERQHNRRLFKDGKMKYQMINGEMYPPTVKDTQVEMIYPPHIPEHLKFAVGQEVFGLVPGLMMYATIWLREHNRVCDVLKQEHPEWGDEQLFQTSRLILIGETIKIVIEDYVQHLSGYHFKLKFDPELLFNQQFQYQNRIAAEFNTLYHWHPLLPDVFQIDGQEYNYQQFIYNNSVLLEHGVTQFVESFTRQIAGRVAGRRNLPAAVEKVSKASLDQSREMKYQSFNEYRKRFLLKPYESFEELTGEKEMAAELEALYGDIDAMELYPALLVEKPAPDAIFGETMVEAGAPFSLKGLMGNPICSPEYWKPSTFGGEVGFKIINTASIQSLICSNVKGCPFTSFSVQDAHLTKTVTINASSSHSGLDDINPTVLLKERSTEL
# human Sirtuin 2 (SIRT2), SIRT2 (gene 22933), sequence (Q8IXJ6 whole entry, looked up): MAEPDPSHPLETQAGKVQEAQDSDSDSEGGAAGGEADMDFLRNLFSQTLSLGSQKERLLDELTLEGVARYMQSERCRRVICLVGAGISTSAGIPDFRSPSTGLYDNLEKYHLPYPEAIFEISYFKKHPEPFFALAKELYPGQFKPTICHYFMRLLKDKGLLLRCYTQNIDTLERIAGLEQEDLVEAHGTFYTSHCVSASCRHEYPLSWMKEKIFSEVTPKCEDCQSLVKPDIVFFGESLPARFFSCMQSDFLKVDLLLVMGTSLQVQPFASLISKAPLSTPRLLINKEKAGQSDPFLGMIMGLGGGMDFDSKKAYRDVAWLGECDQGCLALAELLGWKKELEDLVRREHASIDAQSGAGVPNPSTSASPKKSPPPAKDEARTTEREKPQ
# rabbit Imidazoline 2 Central (I2C), CKB (gene 100009085), sequence (P00567 whole entry, looked up): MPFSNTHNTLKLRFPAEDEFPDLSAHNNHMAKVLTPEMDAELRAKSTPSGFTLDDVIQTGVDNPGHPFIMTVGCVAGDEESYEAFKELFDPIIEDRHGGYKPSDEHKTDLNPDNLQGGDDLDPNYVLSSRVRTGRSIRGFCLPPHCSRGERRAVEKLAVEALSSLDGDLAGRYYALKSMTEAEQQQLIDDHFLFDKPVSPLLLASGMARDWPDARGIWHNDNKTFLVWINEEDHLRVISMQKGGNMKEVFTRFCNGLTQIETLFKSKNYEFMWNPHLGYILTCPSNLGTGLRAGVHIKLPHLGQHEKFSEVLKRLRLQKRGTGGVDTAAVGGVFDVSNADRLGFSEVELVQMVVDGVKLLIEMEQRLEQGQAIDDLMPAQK
smiles,measurement,setting,value
O=C(Nc1ccccc1)Nc1ccnc(Cl)c1,outcome,[1],inactive
same,outcome,[2],inactive
same,outcome,[3],inactive
CCCCNC(=O)OCC#CI,outcome,[4],inactive
same,AC50,[5],11.9 µM (active) and 10.7 µM (active)
same,outcome,[6],inactive
same,AC50,[7],18.1 µM (active) and 19.4 µM (active)
same,AC50,[8],36.8 µM (active) and 25 µM (active)
same,outcome,[3],inactive
CC1COC(Cn2cncn2)(c2ccc(Oc3ccc(Cl)cc3)cc2Cl)O1 (centres undefined),outcome,[6],inactive
same,AC50,[8],1.3 µM (active)
CCCCC(CC)COC(=O)c1ccccc1C(=O)OCC(CC)CCCC (centres undefined),outcome,[9],inactive
CC(C)Oc1cc(-n2nc(C(C)(C)C)oc2=O)c(Cl)cc1Cl,outcome,[7],inactive
Fc1ccc(Oc2ccnc3cc(Cl)cc(Cl)c23)cc1,AC50,[1],17 µM (active)
same,outcome,[4],inactive
COC(=O)C(C)Oc1ccc(Oc2ccc(Cl)cc2Cl)cc1 (centres undefined),outcome,[10],inactive
CS/C(C)=N/OC(=O)N(C)SN(C)C(=O)O/N=C(\C)SC,AC50,[5],6.69 µM (active)
same,AC50,[7],6.77 µM (active)
same,AC50,[11],2 µM (active)
CCNc1nc(Cl)nc(NC(C)C)n1,outcome,[12],inactive
same,AC50,[13],7.07 µM (active) and 12.4 µM (active)
C=CCC1=C(C)[C@@H](OC(=O)[C@@H]2[C@@H](C=C(C)C)C2(C)C)CC1=O,outcome,[14],inactive
CCCN(CCC)c1c([N+](=O)[O-])cc(S(N)(=O)=O)cc1[N+](=O)[O-],outcome,[6],inactive
same,outcome,[15],inactive
same,outcome,[10],inactive
same,outcome,[16],inactive
same,outcome,[13],inactive
same,outcome,[7],inactive
same,outcome,[9],inactive
COC(=O)C=C(C)OP(=O)(OC)OC,AC50,[11],1.52 µM (active)
CO/C=C(/C(=O)OC)c1ccccc1Oc1cc(Oc2ccccc2C#N)ncn1,outcome,[4],inactive
same,outcome,[6],inactive
same,outcome,[15],inactive
same,outcome,[17],inactive
same,outcome,[14],inactive
CNC(=O)ON=CC(C)(C)SC,outcome,[1],inactive
same,AC50,[11],6.41 µM (active)
C=CC1(C)OC(=O)N(c2cc(Cl)cc(Cl)c2)C1=O (centres undefined),AC50,[13],5.97 µM (active)
same,outcome,[3],inactive
same,outcome,[14],inactive
C=CCC1=C(C)C(OC(=O)C2C(C=C(C)C)C2(C)C)CC1=O (centres undefined),outcome,[1],inactive
same,outcome,[6],inactive
same,outcome,[17],inactive
same,outcome,[8],inactive
